What all share (experiment): HT-SELEX; high values mean tight binding
What all share (conditions): protein: recombinant; vector His6-GST; dsDNA, one strand shown

In one test the target is T1, SALL4 ZFC4 WT (HT-SELEX) (Mus musculus, UniProt Q8BX22 870-940).
T1 sequence: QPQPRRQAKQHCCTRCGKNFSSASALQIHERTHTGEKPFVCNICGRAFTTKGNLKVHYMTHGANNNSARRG
The procedure, abridged:
(§1)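 Residues 870–940 of mouse SALL4, forming zinc finger cluster 4, were expressed recombinantly, purified, and 1 µg was incubated with library DNA (1.5 µg first cycle, 200 ng later) in 100 µl of 10 mM Tris–HCl pH 7.5, 50 mM NaCl, poly(dI-dC) and DTT for 10 min at room temperature. Washed Ni2+ bead-captured complexes were PCR-amplified and reselected for up to 6 cycles in triplicate, and the products were sequenced on MiSeq and scanned for 6-mers. Binding signal is the fold change in each canonical k-mer's read fraction compared with the initial random library.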

Test [1] has as its target T2, SALL4 ZFC4 R900W (HT-SELEX) (Mus musculus, UniProt Q8BX22 870-940, R900W).
T2 sequence: T1 sequence with R31W
The method in brief:
as §1

In test [2] the target is T3, SALL4 ZFC4 G921D (HT-SELEX) (Mus musculus, UniProt Q8BX22 870-940, G921D).
T3 sequence: T1 sequence with G52D
The procedure, abridged: as §1

Positions count from the first letter of the chain named.

As to GAGTCA, the binding signal with SALL4 ZFC4 WT (HT-SELEX) came to 0.822 ± 0.0312 fold-change vs cycle 0; in test [1], 0.955 ± 0.0308 fold-change vs cycle 0; in test [2], 0.993 ± 0.0145 fold-change vs cycle 0.

Take ATACAA: the figures for the binding signal (with SALL4 ZFC4 WT (HT-SELEX); in test [1]; in test [2]) were 2 ± 0.0726 fold-change vs cycle 0, 1.98 ± 0.0733 fold-change vs cycle 0 and 1.76 ± 0.0991 fold-change vs cycle 0, respectively.

In the case of GGATCC, the binding signal in the test with SALL4 ZFC4 WT (HT-SELEX) turned out to be 0.489 ± 0.0186 fold-change vs cycle 0; in test [1], 0.559 ± 0.0217 fold-change vs cycle 0; in test [2], 0.643 ± 0.0527 fold-change vs cycle 0.

TGCAAA: the binding signal worked out at 1 ± 0.0674 fold-change vs cycle 0 with SALL4 ZFC4 WT (HT-SELEX), 0.975 ± 0.0411 fold-change vs cycle 0 in test [1] and 1.03 ± 0.0183 fold-change vs cycle 0 in test [2].

Consider AACAAT, for which the binding signal with SALL4 ZFC4 WT (HT-SELEX) amounted to 2.06 ± 0.132 fold-change vs cycle 0; in test [1], 1.95 ± 0.114 fold-change vs cycle 0; in test [2], 1.79 ± 0.145 fold-change vs cycle 0.

As for GCAACC, the results for the binding signal (with SALL4 ZFC4 WT (HT-SELEX); in test [1]; in test [2]) were 0.327 ± 0.0217 fold-change vs cycle 0, 0.365 ± 0.0107 fold-change vs cycle 0 and 0.503 ± 0.0559 fold-change vs cycle 0, respectively.

Turning to ACATCT, the binding signal in the test with SALL4 ZFC4 WT (HT-SELEX) was found to be 1.34 ± 0.0364 fold-change vs cycle 0; in test [1], 1.46 ± 0.0394 fold-change vs cycle 0; in test [2], 1.4 ± 0.0574 fold-change vs cycle 0.

GCTCCA: the binding signal with SALL4 ZFC4 WT (HT-SELEX) came out at 0.305 ± 0.0228 fold-change vs cycle 0; in test [1], 0.37 ± 0.0101 fold-change vs cycle 0; in test [2], 0.505 ± 0.0396 fold-change vs cycle 0.

GATGGA: the values for the binding signal (with SALL4 ZFC4 WT (HT-SELEX); in test [1]; in test [2]) were 0.878 ± 0.0295 fold-change vs cycle 0, 0.978 ± 0.0402 fold-change vs cycle 0 and 0.97 ± 0.0258 fold-change vs cycle 0, respectively.

As to TCCAAA, the binding signal with SALL4 ZFC4 WT (HT-SELEX) was found to be 1.1 ± 0.0395 fold-change vs cycle 0; in test [1], 1.19 ± 0.0233 fold-change vs cycle 0; in test [2], 1.17 ± 0.00926 fold-change vs cycle 0.

Regarding GATGAC, the binding signal with SALL4 ZFC4 WT (HT-SELEX) was 0.865 ± 0.0236 fold-change vs cycle 0; in test [1], 0.962 ± 0.0544 fold-change vs cycle 0; in test [2], 1.01 ± 0.0406 fold-change vs cycle 0.

Consider TAAGCA, for which the values for the binding signal (in the test with SALL4 ZFC4 WT (HT-SELEX); in test [1]; in test [2]) were 1.282 ± 0.00819 fold-change vs cycle 0, 1.3 ± 0.0615 fold-change vs cycle 0 and 1.26 ± 0.0364 fold-change vs cycle 0, respectively.

Turning to GACGTA, the results for the binding signal (in the test with SALL4 ZFC4 WT (HT-SELEX); in test [1]; in test [2]) were 0.666 ± 0.0264 fold-change vs cycle 0, 0.752 ± 0.0315 fold-change vs cycle 0 and 0.823 ± 0.0398 fold-change vs cycle 0, respectively.

Consider GGTCTA, for which the binding signal amounted to 0.681 ± 0.0386 fold-change vs cycle 0 with SALL4 ZFC4 WT (HT-SELEX), 0.794 ± 0.0243 fold-change vs cycle 0 in test [1] and 0.8869 ± 0.005 fold-change vs cycle 0 in test [2].

With CTCGTC, the binding signal stood at 0.385 ± 0.0153 fold-change vs cycle 0 with SALL4 ZFC4 WT (HT-SELEX), 0.487 ± 0.019 fold-change vs cycle 0 in test [1] and 0.571 ± 0.0514 fold-change vs cycle 0 in test [2].

In the case of ATTGGA, the binding signal stood at 1.3 ± 0.0815 fold-change vs cycle 0 with SALL4 ZFC4 WT (HT-SELEX), 1.36 ± 0.0818 fold-change vs cycle 0 in test [1] and 1.33 ± 0.0804 fold-change vs cycle 0 in test [2].

For CTGGGA, the binding signal with SALL4 ZFC4 WT (HT-SELEX) was determined as 0.455 ± 0.0297 fold-change vs cycle 0; in test [1], 0.528 ± 0.00656 fold-change vs cycle 0; in test [2] it was 0.594 ± 0.0357 fold-change vs cycle 0.

Turning to CTGTTC, the binding signal with SALL4 ZFC4 WT (HT-SELEX) worked out at 0.771 ± 0.0432 fold-change vs cycle 0; in test [1], 0.893 ± 0.0123 fold-change vs cycle 0; in test [2], 0.959 ± 0.0166 fold-change vs cycle 0.

For TTCAAA, the figures for the binding signal (with SALL4 ZFC4 WT (HT-SELEX); in test [1]; in test [2]) were 1.81 ± 0.113 fold-change vs cycle 0, 1.83 ± 0.0928 fold-change vs cycle 0 and 1.66 ± 0.161 fold-change vs cycle 0, respectively.

Consider ACGACA, for which the binding signal in the test with SALL4 ZFC4 WT (HT-SELEX) stood at 0.543 ± 0.0412 fold-change vs cycle 0; in test [1] it was 0.639 ± 0.0243 fold-change vs cycle 0; in test [2], 0.747 ± 0.0208 fold-change vs cycle 0.

Take CAATCA: the figures for the binding signal (with SALL4 ZFC4 WT (HT-SELEX); in test [1]; in test [2]) were 1.31 ± 0.0592 fold-change vs cycle 0, 1.41 ± 0.0553 fold-change vs cycle 0 and 1.4 ± 0.0622 fold-change vs cycle 0, respectively.

Regarding CCATAA, the binding signal with SALL4 ZFC4 WT (HT-SELEX) came to 1.51 ± 0.0387 fold-change vs cycle 0; in test [1] it was 1.36 ± 0.0383 fold-change vs cycle 0; in test [2], 1.28 ± 0.051 fold-change vs cycle 0.

On to CCAACG, for which the binding signal with SALL4 ZFC4 WT (HT-SELEX) turned out to be 0.347 ± 0.0246 fold-change vs cycle 0; in test [1] it was 0.388 ± 0.0249 fold-change vs cycle 0; in test [2], 0.505 ± 0.0781 fold-change vs cycle 0.

For the sequence GGATGA, the results for the binding signal (in the test with SALL4 ZFC4 WT (HT-SELEX); in test [1]; in test [2]) were 0.897 ± 0.0305 fold-change vs cycle 0, 1.01 ± 0.0334 fold-change vs cycle 0 and 1.02 ± 0.0224 fold-change vs cycle 0, respectively.

On to AAACCG, for which the binding signal with SALL4 ZFC4 WT (HT-SELEX) was found to be 0.532 ± 0.0183 fold-change vs cycle 0; in test [1], 0.604 ± 0.0163 fold-change vs cycle 0; in test [2], 0.705 ± 0.0593 fold-change vs cycle 0.

With ATCCAG, the results for the binding signal (with SALL4 ZFC4 WT (HT-SELEX); in test [1]; in test [2]) were 0.851 ± 0.0326 fold-change vs cycle 0, 0.955 ± 0.027 fold-change vs cycle 0 and 0.988 ± 0.0337 fold-change vs cycle 0, respectively.

Regarding GGGTAA, the binding signal was found to be 0.818 ± 0.0379 fold-change vs cycle 0 with SALL4 ZFC4 WT (HT-SELEX), 0.955 ± 0.0325 fold-change vs cycle 0 in test [1] and 0.918 ± 0.0131 fold-change vs cycle 0 in test [2].

With CACTTC, the values for the binding signal (with SALL4 ZFC4 WT (HT-SELEX); in test [1]; in test [2]) were 0.777 ± 0.0329 fold-change vs cycle 0, 0.925 ± 0.0515 fold-change vs cycle 0 and 0.946 ± 0.0498 fold-change vs cycle 0, respectively.

As for AGCACC, the values for the binding signal (with SALL4 ZFC4 WT (HT-SELEX); in test [1]; in test [2]) were 0.328 ± 0.0258 fold-change vs cycle 0, 0.375 ± 0.0109 fold-change vs cycle 0 and 0.521 ± 0.0558 fold-change vs cycle 0, respectively.

For ATTAAG, the binding signal in the test with SALL4 ZFC4 WT (HT-SELEX) is 2.1 ± 0.107 fold-change vs cycle 0; in test [1], 2.09 ± 0.139 fold-change vs cycle 0; in test [2], 1.82 ± 0.22 fold-change vs cycle 0.

Values taken from paper PMC9838217, “Structure of SALL4 zinc finger domain reveals link between AT-rich DNA binding and Okihiro syndrome”.
